From PubChem BioAssay AID504336 (NMMLSC, 2011)
Activity calls are given as the source filed them.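 How the source made its calls: active means compounds whose GFP signal falls below 65% of the DMSO control level; inconclusive means fewer than 70 yeast cells counted in the well; inactive means the rest.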

assay: TOR branch reporter RPL19A-GFP response – cell-based, S. cerevisiae, third cherry pick, flow cytometry, confirmation (AID 504336);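 further: median GFP fluorescence of all gated yeast cells by flow cytometry; ratio of well median fluorescence to plate mean of DMSO wells with DMSO = 100%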; settings: S. cerevisiae RPL19A-GFP strain, 3 h, at 10 µM, stronger effect = lower value

SMILES | GFP response relative to DMSO
C/C(O)=C(\C#N)C(=O)Nc1cc(Br)ccc1Br | 97.5% (inactive)
CN1CCN(c2ncnc3ccc(Br)cc23)CC1 | 99.3% (inactive)
CCN1CCN(c2ncnc3ccc(Br)cc23)CC1 | 100% (inactive)
Cc1ccc2c(c1N)C(=O)c1ccccc1C2=O | 101% (inactive)
CN(C)C(=O)Oc1ccnc2cc(Cl)ccc12 | 102% (inactive)
CN(C)C(=O)Oc1ccc(Cl)c2cccnc12 | 101% (inactive)
